Laboratory results reported in PubChem BioAssay (Tox21).
Inconclusive results are not listed. Active and inactive are the calls of the source. Unless noted, the call rests on the fitted dose curve; in most records, active means well fitted curve in the direction sought with a large enough effect in the repeat runs; inconclusive means weak or mixed curves; inactive means no such curve, though single readings can be large; an effect the other way counts as inactive or inconclusive.

Columns and labels:
[1] = qHTS assay to identify small molecule agonists of the peroxisome proliferator-activated receptor delta (PPARd) signaling pathway - cell viability counter screen (AID 743211); settings: PPARd-bla HEK293H viability, CellTiter-Glo luminescence, 17 h; series mostly up to 62.6 µM; further: nearly all actives have a fitted effect of over 55% in size
Outline: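 Viability of GeneBLAzer PPARd UAS-bla HEK293H cells was assessed after 17 h compound incubation at 37C, using CellTiter-Glo reagent added after the reporter read and luminescence recorded 30 min later.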

[2] = biological target: Peroxisome proliferator-activated receptor delta (Homo sapiens) (UniProt Q03181); experiment: qHTS assay to identify small molecule agonists of the peroxisome proliferator-activated receptor delta (PPARd) signaling pathway (AID 743212; calls by dose curve); settings: HEK293H PPARd-UAS-bla, beta-lactamase FRET ratio, 17 h; series mostly up to 62.6 µM
Outline: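 GeneBLAzer UAS-bla HEK293H cells carrying a PPARδ construct were exposed to compounds at 37 °C. Beta-lactamase activity was read by FRET fluorescence after 2 h at room temperature with LiveBLAzer B/G substrate.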

[3] = qHTS assay to identify small molecule antagonists of the peroxisome proliferator-activated receptor delta (PPARd) signaling pathway - cell viability counter screen (AID 743213); settings: PPARd-bla HEK293H viability, CellTiter-Glo luminescence, 17 h; series mostly up to 62 µM; further: nearly all actives have a fitted effect of over 50% in size
Outline: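 HEK293H cells with the PPARd UAS-bla reporter, co-treated 17 h at 37 C with compounds and L165041 (300 nM final), were lysed with CellTiter-Glo. Luminescence indicated viable cell content.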

[4] = biological target: Peroxisome proliferator-activated receptor delta (Homo sapiens) (UniProt Q03181); experiment: qHTS assay to identify small molecule antagonists of the peroxisome proliferator-activated receptor delta (PPARd) signaling pathway (AID 743215; active means well fitted inhibition curve with a large enough effect in the signal ratio in the repeat runs, not every such curve was filed as active; the % refers to the signal ratio;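 further: cells stimulated with agonist L165041 at 300 nM final during compound exposure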); settings: HEK293H PPARd-UAS-bla, beta-lactamase FRET ratio, antagonist, 17 h; series mostly up to 62 µM
Outline: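 Read-out is beta-lactamase FRET fluorescence, measured 2 h after substrate addition at room temperature. Beforehand, UAS-bla HEK293H cells carrying the PPARd reporter were exposed to compounds with L165041 at 300 nM final for 17 h at 37 C.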

[5] = qHTS assay to identify small molecule agonists of the farnesoid-X-receptor (FXR) signaling pathway - cell viability counter screen (AID 743218); settings: FXR-bla HEK293T viability, CellTiter-Glo luminescence, 16 h; series mostly up to 62.6 µM; further: nearly all actives have a fitted effect of over 45% in size
Outline: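 HEK 293T FXR-bla cells; 5 h pre-incubation, 16 h compound exposure at 37 C; LiveBLAzer substrate 2 h RT, then CellTiter-Glo 30 min RT, luminescence.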

[6] = qHTS assay to identify small molecule antagonists of the farnesoid-X-receptor (FXR) signaling pathway - cell viability counter screen (AID 743221; active means well fitted cell-killing curve with a large enough effect in the repeat runs, not every such curve was filed as active; further: nearly all actives have a fitted effect of over 50% in size); settings: FXR-bla HEK293T viability, CellTiter-Glo luminescence, 16 h; series mostly up to 62.6 µM
Outline: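 Quantitative HTS of the Tox21 10K library run in parallel with the beta-lactamase reporter read. HEK 293T cells carrying a UAS-driven bla reporter got compound and 50 uM CDCA (final) for 16 h; ATP-based luminescence followed.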

[7] = biological target: Vitamin D3 receptor (Homo sapiens) (UniProt P11473); experiment: qHTS assay to identify small molecule agonists of the vitamin D receptor (VDR) signaling pathway (AID 743222; calls by dose curve); settings: HEK293T VDR-UAS-bla, beta-lactamase FRET ratio, 16 h; series mostly up to 63.5 µM
Outline: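 VDR-bla cells, 2,000/well; 4 h preincubation 37C; cpd (DMSO) 16 h; LiveBLAzer B/G substrate 2 h RT; fluorescence intensity read.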

[8] = biological target: Vitamin D3 receptor (Homo sapiens) (UniProt P11473); experiment: qHTS assay to identify small molecule antagonists of the vitamin D receptor (VDR) signaling pathway (AID 743223; active means well fitted inhibition curve with a large enough effect in the signal ratio in the repeat runs, not every such curve was filed as active; the % refers to the signal ratio); settings: VDR-UAS-bla HEK293T, beta-lactamase FRET ratio, 16 h; series mostly up to 61 µM
Outline: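 Fluorescence from LiveBLAzer B/G FRET substrate, read after 2 h at room temperature, reflects beta-lactamase reporter activity in VDR-bla cells treated 16 h at 37C with compounds and agonist 1alpha,25-dihydroxyvitamin D3 (3 nM final).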

[9] = qHTS assay to identify small molecule antagonists of the vitamin D receptor (VDR) signaling pathway - cell viability counter screen (AID 743225); settings: VDR-bla HEK293T viability, CellTiter-Glo luminescence, 16 h; series mostly up to 61 µM; further: nearly all actives have a fitted effect of over 50% in size
Outline: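 Cells (VDR-UAS-bla HEK 293T) are plated, rested 4 h at 37C, dosed with compound and 3 nM final 1-alpha,25-dihydroxy vitamin D3, and incubated 16 h. Viability is taken from CellTiter-Glo luminescence in the reporter wells.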

[10] = qHTS assay to identify small molecule agonists of the NFkB signaling pathway (AID 1159509; active means well fitted curve in the direction sought with a large enough effect in the signal ratio in the repeat runs, not every such curve was filed as active; the % refers to the signal ratio); settings: NFkB-bla ME-180 cells, beta-lactamase FRET ratio, 5 h; series mostly up to 61 µM
Outline: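 NFkB-bla ME-180 cells carry a beta-lactamase reporter under an NF-kB response element. They were plated overnight, then exposed to compounds for 5 h at 37 C. Read-out is LiveBLAzer FRET after 1.5 hr at room temperature (405 nm excitation; 460/530 nm emission).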

[11] = qHTS assay to identify small molecule agonists of the NFkB signaling pathway - cell viability counter screen (AID 1159515; calls by dose curve; further: nearly all actives have a fitted effect of over 55% in size); settings: NFkB-bla ME-180 viability, CellTiter-Glo luminescence, 5 h; series mostly up to 61 µM
Outline: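 Luminescence from CellTiter-Glo (30 min, room temperature) gives viability, measured in the same wells as the beta-lactamase reporter read. Cells were NFkB-bla ME-180, 2,000 per well, treated 5 hr with compounds.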

[12] = qHTS assay to identify small molecule agonists of the endoplasmic reticulum stress response signaling pathway (AID 1159516; active means well fitted activation curve with a large enough effect in the signal ratio in the repeat runs, not every such curve was filed as active; the % refers to the signal ratio); settings: ESRE-bla HeLa, ER stress beta-lactamase reporter, 5 h; series mostly up to 61 µM
Outline: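 Read-out is beta-lactamase cleavage of a FRET substrate (405 nm excitation; 460 and 530 nm emissions) in ESRE-bla HeLa cells after a 5 hr compound exposure at 37 C. Substrate incubation ran 2 hr at room temperature.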

[13] = qHTS assay to identify small molecule agonists of the endoplasmic reticulum stress response signaling pathway - cell viability counter screen (AID 1159517; calls by dose curve;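 further: HeLa cells carrying an ER stress response element beta-lactamase reporter; nearly all actives have a fitted effect of over 50% in size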); settings: ESRE-bla HeLa viability, CellTiter-Glo luminescence, 5 h; series mostly up to 61 µM
Outline: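 ESRE-bla HeLa cells, 1,500 per well, seeded overnight then treated with compounds for 5 hr at 37 C. After the beta-lactamase read, viability in the same wells is measured by CellTiter-Glo luminescence after 30 min at room temperature.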

[14] = qHTS assay to identify small molecule antagonists of the retinoid-related orphan receptor gamma (ROR-gamma) signaling pathway - cell viability counter screen (AID 1159520); settings: Tet-on RORgamma CHO cells viability, ATP luminescence, 16 h; series mostly up to 92.4 µM; further: nearly all actives have a fitted effect of over 50% in size
Outline: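 Tet-on ROR gamma CHO cells were given compounds for 2 hr, then doxycycline hyclate at 1 uM final, and incubated 16 hr at 37 C. Viability was measured as ATP content by CellTiter-Glo luminescence.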

[15] = biological target: Nuclear receptor ROR-gamma (Homo sapiens) (UniProt P51449); experiment: qHTS assay to identify small molecule antagonists of the retinoid-related orphan receptor gamma (ROR-gamma) signaling pathway (AID 1159521); settings: Tet-on RORgamma CHO cells, RORE-luciferase, 16 h; series mostly up to 92.4 µM
Outline: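 RORγ antagonism is scored from reduced reporter luminescence in Tet-on CHO cells. Induction used 1 uM final doxycycline hyclate for 16 h at 37 C, following a 2 h compound exposure.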

[16] = qHTS assay to identify small molecule agonists of the AP-1 signaling pathway - cell viability counter screen (AID 1159525; calls by dose curve; further: nearly all actives have a fitted effect of over 55% in size); settings: ME-180 AP-1-bla cells viability, ATP luminescence, 5 h; series mostly up to 76.8 µM
Outline: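 AP-1-bla ME-180 cells in Opti-MEM with 0.5% dialyzed FBS, compound exposure 5 h at 37 C in 15-point titration. Viability read in the same wells as ATP content by CellTiter-Glo luminescence, normalised to tetra-n-octylammonium bromide and DMSO controls.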

[17] = qHTS assay to identify small molecule agonists of the AP-1 signaling pathway (AID 1159526; calls by dose curve); settings: ME-180 (cervical carcinoma) AP-1-bla reporter, beta-lactamase FRET ratio, 5 h; series mostly up to 76.8 µM
[18] = qHTS assay to identify small molecule agonists of the vitamin D receptor (VDR) signaling pathway - cell viability counter screen (AID 743224); settings: VDR-bla HEK293T viability, CellTiter-Glo luminescence, 16 h; series mostly up to 62.6 µM; further: nearly all actives have a fitted effect of over 50% in size
Outline: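 Luminescence from CellTiter-Glo, read after 30 min at room temperature, reports viability of VDR-bla cells treated with compounds for 16 h at 37C in the wells used for the beta-lactamase FRET read.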

[19] = biological target: Bile acid receptor (Homo sapiens) (UniProt Q96RI1); experiment: qHTS assay to identify small molecule antagonists of the farnesoid-X-receptor (FXR) signaling pathway (AID 743217; active means well fitted inhibition curve with a large enough effect in the signal ratio in the repeat runs, not every such curve was filed as active; the % refers to the signal ratio); settings: HEK293T FXR-UAS-bla, beta-lactamase ratio, CDCA-stimulated, 16 h; series mostly up to 62.6 µM
Outline: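 HEK 293T FXR-UAS-bla, 5000 cells/well; compound + CDCA 50 uM final; 16 h, 37 °C; B/G FRET substrate 2 h RT; fluorescence.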

[20] = biological target: Bile acid receptor (Homo sapiens) (UniProt Q96RI1); experiment: qHTS assay to identify small molecule agonists of the farnesoid-X-receptor (FXR) signaling pathway (AID 743220; active means well fitted activation curve with a large enough effect in the signal ratio in the repeat runs, not every such curve was filed as active; the % refers to the signal ratio); settings: HEK293T FXR-UAS-bla, beta-lactamase FRET ratio, 16 h; series mostly up to 62.6 µM
Outline: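 Beta-lactamase reporter under UAS control in GeneBLAzer FXR HEK 293T cells (5000/well) measured with LiveBLAzer FRET substrate after 2 h at room temperature. Compound exposure lasted 16 h at 37C.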

Measured: Potency

Sequence of Vitamin D3 receptor (Homo sapiens) (P11473 whole entry, looked up): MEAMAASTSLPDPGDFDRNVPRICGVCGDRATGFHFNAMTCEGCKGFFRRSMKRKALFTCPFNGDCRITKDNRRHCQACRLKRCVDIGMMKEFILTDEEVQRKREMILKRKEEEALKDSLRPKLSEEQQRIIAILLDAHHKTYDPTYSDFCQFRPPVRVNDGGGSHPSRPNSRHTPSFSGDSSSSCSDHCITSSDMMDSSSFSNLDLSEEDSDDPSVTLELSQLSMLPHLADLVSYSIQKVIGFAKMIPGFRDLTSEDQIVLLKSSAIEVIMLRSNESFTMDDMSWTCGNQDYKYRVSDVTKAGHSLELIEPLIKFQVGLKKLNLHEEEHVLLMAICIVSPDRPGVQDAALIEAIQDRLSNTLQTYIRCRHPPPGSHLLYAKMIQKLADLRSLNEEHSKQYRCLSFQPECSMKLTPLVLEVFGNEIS
Sequence of Bile acid receptor (Homo sapiens) (Q96RI1 whole entry, looked up): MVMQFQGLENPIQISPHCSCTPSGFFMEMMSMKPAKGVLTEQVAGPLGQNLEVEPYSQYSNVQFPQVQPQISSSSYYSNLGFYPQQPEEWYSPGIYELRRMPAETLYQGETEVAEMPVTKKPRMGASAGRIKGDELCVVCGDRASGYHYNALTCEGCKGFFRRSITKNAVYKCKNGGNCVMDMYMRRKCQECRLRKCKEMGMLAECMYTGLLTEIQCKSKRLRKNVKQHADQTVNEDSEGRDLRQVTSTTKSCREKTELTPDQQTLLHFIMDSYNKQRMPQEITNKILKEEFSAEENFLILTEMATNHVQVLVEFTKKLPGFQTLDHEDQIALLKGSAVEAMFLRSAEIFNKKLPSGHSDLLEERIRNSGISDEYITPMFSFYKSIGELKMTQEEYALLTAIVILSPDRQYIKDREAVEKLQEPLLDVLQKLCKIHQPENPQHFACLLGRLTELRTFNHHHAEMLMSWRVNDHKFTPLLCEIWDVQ
Sequence of Peroxisome proliferator-activated receptor delta (Homo sapiens) (Q03181 whole entry, looked up): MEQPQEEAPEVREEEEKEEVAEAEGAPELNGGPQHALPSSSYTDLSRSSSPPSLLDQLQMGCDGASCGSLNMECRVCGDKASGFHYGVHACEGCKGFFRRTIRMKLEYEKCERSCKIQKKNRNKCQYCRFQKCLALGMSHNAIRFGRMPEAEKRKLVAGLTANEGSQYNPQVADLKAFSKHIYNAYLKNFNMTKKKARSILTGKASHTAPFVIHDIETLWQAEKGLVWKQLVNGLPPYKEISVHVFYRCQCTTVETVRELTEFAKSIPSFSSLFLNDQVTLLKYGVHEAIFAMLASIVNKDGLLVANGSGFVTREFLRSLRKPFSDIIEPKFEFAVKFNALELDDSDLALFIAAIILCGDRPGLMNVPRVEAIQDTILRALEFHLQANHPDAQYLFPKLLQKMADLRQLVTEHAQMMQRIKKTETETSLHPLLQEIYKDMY

NC(=O)c1cc([N+](=O)[O-])cc([N+](=O)[O-])c1
not listed: [18] | [19] | [20]
inactive: all other assays above

CCOc1nc(C(Cl)(Cl)Cl)ns1
not listed: [19] | [20]
inactive: all other assays above

CCOP(=S)(OCC)Oc1cc(-c2ccccc2)on1
not listed: [4] | [8] | [18] | [20]
inactive: all other assays above

C(CCOCC1CO1)COCC1CO1 (stereo not drawn)
not listed: [5] | [8]
inactive: all other assays above

CNC(=O)N(C)c1nc2ccccc2s1
not listed: [4] | [8]
inactive: all other assays above

CCOP(=O)(N=C1SCCS1)OCC
not listed: [7] | [8] | [19] | [20]
inactive: all other assays above

C=C(C)[C@@H]1CC=C(C=O)CC1
not listed: [4] | [5] | [8]
inactive: all other assays above

N#CCNCC#N
not listed: [8] | [19] | [20]
inactive: all other assays above

CCc1cc2c(s1)-n1c(C)nnc1CN=C2c1ccccc1Cl
not listed: [20]
inactive: all other assays above

COCC(=O)N(c1c(C)cccc1C)N1CCOC1=O
inactive: all assays above

CCNc1nc(NC(C)C)nc(OC)n1
inactive: all assays above

N#CCCC#N
inactive: all assays above

CN(C)CCc1ccc(O)cc1
not listed: [5] | [8] | [18]
inactive: all other assays above

CCCCOP(=O)(O)OCCCC
not listed: [7] | [8] | [18]
inactive: all other assays above

N#CC(O)c1ccccc1 (stereo not drawn)
not listed: [4] | [8]
inactive: all other assays above
